Assay outcomes as filed in PubChem.
Only some compounds are listed: those with a hit (about 8.7% of all), similar ones and a draw of the others.
Vaccinia mCherry – inhibitors of vaccinia virus infection (mCherry reporter signal); Vaccinia virus mCherry reporter infection, fluorescence; Potency, µM (doses to about 36.5 µM), inactives show top-dose activity change, negative = inhibition, actives largely listed as inhibitors; hit rate 0.63% among 310,000; AID 720579; calls by dose curve; tested in A549 cells; also: nearly all actives have a fitted effect of over 35% in size
Pf growth 48h – inhibits P. falciparum growth in the first generation, 48 h; P. falciparum luciferase growth in erythrocytes, 48 h; Potency, µM (titrated, usually from 28.7 µM), without a hit: at the highest dose activity change, negative = inhibition, hits mostly inhibitors; hit rate 5.9% among 310,000; AID 504832
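Luminescence readout; reporter = integrated firefly luciferase in P. falciparum. RBC culture at 2% hematocrit, 0.1% parasitemia final, 37 C/5% CO2; decreased signal taken as growth inhibition.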
AMA1 RON2 block – AMA1-RON2 (P. falciparum) interaction inhibition. AlphaScreen AMA1-biotinylated RON2 peptide binding. Potency, µM (titrated, usually from 58.2 µM), inactives show at the highest dose activity change, negative = inhibition, hits mostly inhibitors. hit rate 0.2% among 360,000;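 also: 0% = vehicle wells and -100% = peptide control; nearly all actives have a fitted effect of over 45% in size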
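AMA1 (3D7) with his tag at 25 nM final met compounds first, then biotinylated RON2 peptide at 25 nM; detection used donor plus acceptor beads, 10 µg/mL apiece, read by AlphaScreen after 30 min at room temperature.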
Pf growth 96h – P. falciparum growth inhibition at 96 hour, primary screen for plastid delayed-death inhibitors; P. falciparum luciferase reporter growth, 96 h; Potency, µM (top dose mostly 28.7 µM), for the others: at the highest dose activity change, negative = inhibition, actives largely listed as inhibitors; hit rate 6.9% among 320,000; AID 504834
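Luminescence readout: decreased luciferase signal marks inhibited growth of reporter-expressing P. falciparum in infected red cells (2% hematocrit, 0.05% parasitemia final), exposed to compound two generations (96 h, 37 C, 5% CO2).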
Vaccinia Venus – inhibitors of vaccinia virus (Venus reporter); Vaccinia virus Venus reporter expression, fluorescence; Potency, µM (highest dose often 36.5 µM), without a hit: at the highest dose activity change, negative = inhibition, most hits filed as inhibitors; hit rate 0.46% among 330,000; AID 720580; calls by dose curve; tested in A549 cells; also: nearly all actives have a fitted effect of over 30% in size
An asterisk follows results filed as active; i = inactive; ? = inconclusive; · = not tested or not shown; [ ] = another dose, or the depositor's remark. Unless noted, calls follow the shape of the dose curve; as a rule, active = well fitted curve in the direction sought with a large enough effect; inconclusive = small, poorly fitted or top-dose-only effect, or another doubt; inactive = no such curve, though single readings can be large; an effect the other way counts as inactive or inconclusive. Unless noted, % is scaled to controls: 0 for no effect and ±100 for the full control effect; potency is read from the fitted curve at half-maximal effect.

SMILES	Vaccinia mCherry	Pf growth 48h	AMA1 RON2 block	Pf growth 96h	Vaccinia Venus
CCOC(=O)c1cc(S(=O)(=O)NCc2ccc(Cl)cc2)[nH]n1	-13%[7.34 µM]	·	·	·	-14%
CCC1Nc2ncnc(N3CCN(c4ccccc4)CC3)c2N(Cc2ccc(C)cc2)C1=O (stereo not given)	-20%	?	-15%	12µM*	-24%
O=C(CSc1nccn1Cc1ccccc1)Nc1ccc2c(c1)OCCO2	i	·	·	·	-25%
Cc1c2cnn(CC(=O)Nc3ccc(F)cc3F)c(=O)c2c(C)n1Cc1cccc(Cl)c1	-3%	·	·	·	-9%
Cc1cccc(-c2noc(CN(C(=O)COc3ccc(C(C)C)cc3)C(C)C)n2)c1	-14%	·	·	·	-8%
O=C(c1ccc(-c2nnc(Nc3ccccc3)c3ccccc23)cc1)N1C[C@H]2C[C@H](C1)c1cccc(=O)n1C2	·	13µM*	8%	3.7µM*	-19%
COC(=O)/C(C#N)=C/N(C)C	-10%	2.3µM*	5%	46%	7%
CNc1ccc(C=O)cc1Br	-14%	·	·	·	-4%
O=C(OCCCCN1C(=O)c2ccccc2C1=O)c1n[nH]c2ccccc12	·	?	-5%	13µM*	·
C[C@H]1c2cccc(O)c2C(O)=C2C(=O)[C@]3(O)C(O)=C(C(N)=O)C(=O)[C@@H](N(C)C)[C@@H]3[C@@H](O)[C@@H]21	-10%	4.7µM*	?	0.74µM*	?
CCOc1ccc(NC(=O)CNC(=O)c2nn(-c3ccc(OC)c(OC)c3)c(=O)c3ccccc23)cc1	-12%	-3%	-10%	?	6%
COc1ccc(/C=C/C(=O)O)cc1S(=O)(=O)N1CCCC1	-10%	0%	18%	5.9µM*	-8%
CCNc1ccc(C(=O)Nc2ccc3nc(C)sc3c2)cc1[N+](=O)[O-]	-16%	?	22%	?	-7%
CC(=O)c1cccc(NC(=O)Cn2c(=O)oc3cc(S(=O)(=O)NC4CCCC4)ccc32)c1	-14%	·	·	·	-2%
COc1ccc(-n2nc(C(=O)N3CCN(c4cccc(C)c4C)CC3)c3c4ccccc4n(C)c3c2=O)cc1	-10%	·	·	·	-6%
Cc1nn2c(COc3ccc(NC(=O)c4ccccc4Cl)cc3)nnc2c2ccccc12	i	12µM*	-6%[11.6 µM]	4.1µM*	-30%
CCC(CC)c1nn2c(=O)cc(COc3ccc(NC(=O)c4cccc(Cl)c4)cc3)nc2s1	-4%	·	·	·	-7%
COc1ccc(C(=O)N(Cc2ccccc2)c2cccc(C)c2)c(OC)c1OC	i	0%	-14%	?	-6%
Cc1ccc(NC(=O)c2cccc(N3C(=O)C4C5CCC(C5)C4C3=O)c2)c(C)c1 (stereo not given)	-20%	10µM*	11%	17%	-9%
COc1ccccc1CNC(=O)CCn1c(=O)c2ccccc2n(CC(=O)Nc2cc(Cl)ccc2C)c1=O	-5%	·	·	·	-2%
COc1ccc(C2C(=O)N(C3CCC(C)CC3)CC(=O)N2CCc2ccccc2)cc1OC (stereo not given)	-7%	·	·	·	-8%
CN(CC(=O)Nc1ccccc1C(F)(F)F)C(=O)COc1ccccc1Cc1ccccc1	-17%	?	-3%	?	-11%
COc1ccc(N(CC(=O)Nc2ccccc2C(=O)N2CCOCC2)S(=O)(=O)c2ccc(F)cc2)cc1	-14%	-1%	-3%	10µM*	-9%
COc1ccc(C2c3c(c(C)c(C)oc3=O)Oc3c(C)c(C)oc(=O)c32)cc1	i	30%	-28%	10%	-1%
CC(C)(C)c1cc(CCC(=O)NCC2CCCO2)cc(C(C)(C)C)c1O (stereo not given)	4µM*	-1%	0%	?	-20%
SMILES	Vaccinia mCherry	Pf growth 48h	AMA1 RON2 block	Pf growth 96h	Vaccinia Venus
Cc1[nH]c2ccccc2c1C(=O)CCl	?	?	-9%	10µM*	?
CC(C)CCn1nnnc1CN1CCN(C(c2ccccc2)c2ccccc2)CC1	-20%	6.6µM*	0%	-44%	-22%
S=C(NCCN(C1CCCCC1)C1CCCC1)Nc1cccc(Cl)c1	?	2.9µM*	-21%	-2%	?
O=C(NC1CCC(NC(=O)C(F)(F)C(F)F)CC1)C(F)(F)C(F)F (stereo not given)	·	·	11%	13µM*	·
Oc1ccccc1C1=Nc2ncnn2C(c2ccc(F)cc2)C1 (stereo not given)	17%	33%	11%	12µM*	10%
O=C(NCc1ccco1)/C(=C\c1cccs1)NC(=O)c1ccco1	-2%	35%	12%	4.1µM*	-13%
Cc1c(CC(=O)O)c(=O)oc2c(C)c(OCc3ccc(F)cc3F)ccc12	·	9%[0.00184 µM]	1%	26%	·
Cc1cc[n+](C)c2ccccc12	10%	·	·	·	13%
N#Cc1ccccc1Cn1c(=O)n(Cc2ccc(C(=O)NCc3ccco3)cc2)c(=O)c2ccccc21	·	2.9µM*	29%	81%	-21%
CC(C)(C)c1cc(C(=O)NNC(=O)Nc2cccc(Cl)c2)n(Cc2ccccc2)n1	-9%	?	52%	9.3µM*	-7%
O=S(=O)(c1ccc2[nH]c3c(c2c1)CCCC3)N1CCN(c2cccc(C(F)(F)F)c2)CC1	-17%	·	·	·	-16%
Cc1ccccc1NC(=O)c1nc(S(=O)(=O)Cc2ccccc2F)ncc1Cl	-18%	·	·	·	-21%
O=C(Nc1ccccc1)N1CCn2c1nc1ccccc12	·	0%	7%	6%	-16%
Cc1cc(CC(C)C)n(-c2nc3ccccc3c(=O)n2OCc2ccccc2)n1	·	?	28%	12µM*	·
CCCn1c(C(C)Nc2nc(-c3ccc(C)cc3)cs2)nc2ccccc21 (stereo not given)	-23%	?	32%	9.3µM*	-24%
N#C/C(=C/c1ccc(N2CCCCCC2)o1)c1cccc(F)c1	·	-15%	-7%	·	·
O=C(Nc1ccc(F)cc1F)c1ccc(CN2CC(=O)N3CCCCC3C2=O)cc1 (stereo not given)	-10%	·	·	·	4%
CNC1(C)[C@H]2CC[C@H](C2)C1(C)C (stereo not given in full)	-22%	·	-1%	·	-14%
CCc1ccccc1OCC(=O)Nc1ccc(S(=O)(=O)Nc2nc(C)cc(C)n2)cc1	-1%	·	·	·	-9%
O=C(NCCO)c1cccc2c1C(=O)c1ccccc1-2	i	33%	-4%	49%	-5%
COc1cccc(C(=O)C2CCCN(Cc3cccc(OCCO)c3)C2)c1 (stereo not given)	-7%	?	-11%	4.7µM*	-6%
CCN(CC)C(=O)c1sc2nc(-c3cccs3)cc(-c3ccc(Cl)cc3)c2c1N	-9%	?	21%	7.4µM*	0%
